The text below walks through data of PubChem BioAssay.

Active and inactive are the calls of the source.

A short description of test [1]: optical density shifts of acrAB sulA E. coli – strain DRC41, OD650, 48 h, E. coli filamentation inducer project, primary screen (AID 1152).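 Further: E. coli MC1000 strain DRC41 lacking acrAB efflux pump and sulA.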 Particulars: higher = more signal, called active from +8 up or from −8 down.
The nature of test [2]: probe aLefty1 binding on compound microarray – biochemical, small-molecule microarray, 635/667 nm fluorescence, primary screen (AID 1153).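 Further: score merges spot fluorescence with signal-to-noise ratio from the scanned slide images.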 Particulars: higher = more signal.
Test [3] is described as follows: plasmodial surface anion channel blockers, osmotic lysis – cell-based, P. falciparum Indochina, OD700, 1 h, primary screen (AID 1154). As to conditions: P. falciparum Indochina infected RBC osmotic lysis, higher = more signal, called active from +8 up or from −8 down.
A short description of test [4]: plasmodial surface anion channel blockers, osmotic lysis – cell-based, P. falciparum Indochina, OD700, 2 h, primary screen (AID 1155).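 Further: lysis reports solute entry through the parasite surface anion channel PSAC.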 Particulars: P. falciparum Indochina infected erythrocytes, higher = more signal, called active from +8 up or from −8 down.
Test [5] is described as follows: changes in parasitized red cell lysis, either direction – P. falciparum Indochina, OD700, 3 h, PSAC antagonist project, primary screen (AID 1156). As to conditions: P. falciparum-infected erythrocytes, osmotic lysis, higher = more signal, called active from +8 up or from −8 down.
Test [6] can be described thus: plasmodial surface anion channel blockers, osmotic lysis – cell-based, P. falciparum Indochina, OD700, 18 h, primary screen (AID 1157). Particulars: P. falciparum Indochina infected erythrocytes, osmotic lysis OD700, 18 h; higher = more signal, called active from +8 up or from −8 down.
Test [7] is described as follows: S6 kinase pathway phospho-S6 level changes – cell-based, A549, cytoblot, luminescence, serum-stimulated, primary screen (AID 1158).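 Further: serum-stimulated A549 lung adenocarcinoma cells; signal is phosphorylated S6 detected by cytoblot immunostaining with HRP secondary.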 As to conditions: 5 h, higher = more signal.
For test [8], the target named is NADPH oxidase 2 (Homo sapiens) (UniProt P04839). Kind of test: compounds shifting NOX2 Amplex Red fluorescence – cell-based, HEK293-NOX2, PMA-stimulated, NOX inhibitor project, primary screen (AID 1159). Further: test concentration not given here. As to conditions: 45 min, higher = more signal, called active from +8 up or from −8 down.
Sequence of NADPH oxidase 2 (Homo sapiens) (P04839 whole entry, looked up): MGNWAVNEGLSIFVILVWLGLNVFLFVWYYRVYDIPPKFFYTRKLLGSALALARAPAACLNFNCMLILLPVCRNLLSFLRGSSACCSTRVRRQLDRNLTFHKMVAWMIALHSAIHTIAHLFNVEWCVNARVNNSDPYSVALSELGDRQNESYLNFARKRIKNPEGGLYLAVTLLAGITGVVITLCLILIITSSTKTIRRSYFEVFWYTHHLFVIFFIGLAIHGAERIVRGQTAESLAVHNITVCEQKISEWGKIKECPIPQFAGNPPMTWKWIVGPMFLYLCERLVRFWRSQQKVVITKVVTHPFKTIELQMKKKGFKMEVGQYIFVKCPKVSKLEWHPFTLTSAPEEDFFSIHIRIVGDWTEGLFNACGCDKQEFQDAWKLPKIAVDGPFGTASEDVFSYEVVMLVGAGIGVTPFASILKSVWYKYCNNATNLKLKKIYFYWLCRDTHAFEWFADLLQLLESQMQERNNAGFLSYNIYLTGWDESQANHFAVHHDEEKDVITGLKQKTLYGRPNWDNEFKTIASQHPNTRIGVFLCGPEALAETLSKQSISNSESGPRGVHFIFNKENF
For test [9], the target named is NADPH oxidase 4 (Homo sapiens) (UniProt Q9NPH5). Kind of test: compounds shifting NOX4 Amplex Red fluorescence – cell-based, HEK293-NOX4, tetracycline-induced, NOX inhibitor project, primary screen (AID 1160). Particulars: HEK293-NOX4, Amplex Red H2O2 fluorescence, 45 min; higher = more signal, called active from +8 up or from −8 down.
Sequence of NADPH oxidase 4 (Homo sapiens) (Q9NPH5 whole entry, looked up): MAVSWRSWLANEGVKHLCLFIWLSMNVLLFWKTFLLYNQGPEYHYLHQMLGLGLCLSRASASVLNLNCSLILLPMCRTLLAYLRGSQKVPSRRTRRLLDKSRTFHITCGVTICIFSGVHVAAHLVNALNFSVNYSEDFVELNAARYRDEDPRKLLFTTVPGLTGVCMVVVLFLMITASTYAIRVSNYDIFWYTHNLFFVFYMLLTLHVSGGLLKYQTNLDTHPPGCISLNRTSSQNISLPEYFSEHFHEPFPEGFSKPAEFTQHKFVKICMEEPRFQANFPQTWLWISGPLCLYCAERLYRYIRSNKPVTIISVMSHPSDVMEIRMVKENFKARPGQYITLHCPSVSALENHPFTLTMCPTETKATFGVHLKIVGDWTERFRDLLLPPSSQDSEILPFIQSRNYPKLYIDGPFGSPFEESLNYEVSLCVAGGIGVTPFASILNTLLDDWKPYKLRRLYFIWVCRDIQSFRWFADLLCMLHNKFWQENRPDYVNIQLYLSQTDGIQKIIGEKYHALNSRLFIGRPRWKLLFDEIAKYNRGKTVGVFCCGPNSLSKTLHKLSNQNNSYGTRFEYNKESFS
Test [10] concerns the target NADPH oxidase 5 (Homo sapiens) (UniProt Q96PH1). Kind of test: compounds shifting NOX5 Amplex Red fluorescence – cell-based, HEK293-NOX5, NOX inhibitor project, primary screen (AID 1161). As to conditions: HEK293-NOX5, ionomycin, 45 min, higher = more signal.
Test [11] is described as follows: compound effects on lung adenocarcinoma cell viability – A549, calcein-AM fluorescence, 48 h, basal, profiling panel (AID 1162). Further: test concentration not given here. Particulars: higher = more signal.
Test [12] can be described thus: compound effects on differentiated 3T3-L1 adipocyte viability – cell-based, 3T3-L1 adipocytes, calcein-AM fluorescence, 48 h, basal, profiling panel (AID 1163). Further: test concentration not given here. Particulars: 3T3-L1 adipocytes viability, higher = more signal.
Test [13] is described as follows: compound effects on hepatocellular carcinoma cell viability – HepG2, calcein-AM fluorescence, 48 h, basal, profiling panel (AID 1164). Further: test concentration not given here. As to conditions: higher = more signal.
A short description of test [14]: compound effects on multiple myeloma cell viability – MM1S, calcein-AM fluorescence, 48 h, basal, profiling panel (AID 1165).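 Further: viability of MM1S multiple myeloma cells under basal unstimulated conditions; test concentration not given here.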 Particulars: higher = more signal.
Test [15] can be described thus: calcein-AM signal in unstimulated myeloma cells – cell-based, calcein-AM fluorescence, 48 h, PK04 Diversity Set, profiling panel (AID 1166).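 Further: cells grown under basal conditions without added stimulus; test concentration not given here.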 Particulars: RPMI8226 myeloma viability, higher = more signal.
A short description of test [16]: JC-1 mitochondrial signal, unstimulated HepG2 cells – cell-based, JC-1 fluorescence, 24 h, 100 nL compound, profiling panel (AID 1167). Further: test concentration not given here. Particulars: HepG2 mitochondrial potential, higher = more signal.
Test [17] can be described thus: JC-1 mitochondrial signal, unstimulated adipocytes – cell-based, JC-1 fluorescence, 3T3-L1 adipocytes, 24 h, 100 nL compound, profiling panel (AID 1168). Further: test concentration not given here. As to conditions: JC-1 mitochondrial fluorescence, higher = more signal, called active from +8 up or from −8 down.
Test [18] can be described thus: JC-1 mitochondrial signal, unstimulated myeloma cells – cell-based, JC-1 fluorescence, RPMI8226, 24 h, 100 nL compound, profiling panel (AID 1169). Further: test concentration not given here. Particulars: JC-1 mitochondrial potential fluorescence, higher = more signal.
A short description of test [19]: JC-1 mitochondrial signal, unstimulated MM1S myeloma – cell-based, JC-1 fluorescence, 24 h, 100 nL compound, profiling panel (AID 1170). Further: test concentration not given here. Particulars: MM1S mitochondrial potential, higher = more signal.
The nature of test [20]: resazurin metabolic signal in A549 cells – cell-based, resazurin fluorescence, 24 h, PK04 Diversity Set, profiling panel (AID 1171). Further: test concentration not given here. As to conditions: A549 viability, higher = more signal, called active from +8 up or from −8 down.

Sequence of NADPH oxidase 5 (Homo sapiens) (Q96PH1 whole entry, looked up): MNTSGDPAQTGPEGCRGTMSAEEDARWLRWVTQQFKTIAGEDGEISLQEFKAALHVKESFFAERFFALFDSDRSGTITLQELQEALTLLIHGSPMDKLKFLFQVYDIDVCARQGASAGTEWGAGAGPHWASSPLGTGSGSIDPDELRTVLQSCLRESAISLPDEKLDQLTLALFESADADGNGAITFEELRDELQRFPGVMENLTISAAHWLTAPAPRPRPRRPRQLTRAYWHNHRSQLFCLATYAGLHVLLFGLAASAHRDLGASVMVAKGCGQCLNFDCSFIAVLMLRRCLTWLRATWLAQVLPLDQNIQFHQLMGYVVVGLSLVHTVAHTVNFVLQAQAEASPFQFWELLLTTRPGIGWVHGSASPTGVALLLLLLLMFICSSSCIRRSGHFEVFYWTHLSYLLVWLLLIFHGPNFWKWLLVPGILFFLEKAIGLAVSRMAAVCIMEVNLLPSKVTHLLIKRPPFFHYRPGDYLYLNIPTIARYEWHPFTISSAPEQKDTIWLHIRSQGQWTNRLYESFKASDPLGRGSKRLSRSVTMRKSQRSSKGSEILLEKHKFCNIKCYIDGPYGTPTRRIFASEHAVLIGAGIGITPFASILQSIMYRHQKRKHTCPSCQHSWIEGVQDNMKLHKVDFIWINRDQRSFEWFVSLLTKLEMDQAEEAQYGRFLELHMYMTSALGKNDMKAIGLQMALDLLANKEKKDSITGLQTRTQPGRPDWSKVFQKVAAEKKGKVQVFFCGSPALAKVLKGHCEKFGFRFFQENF

As to `CCOC(=O)C1=CC[C@@H](c2ccccc2C(F)(F)F)N(S(=O)(=O)c2ccc(C)cc2)C1`, the z-score in test [1] was -0.007 (inactive); in test [3] it was 0.565 (inactive); in test [4] it was -0.555 (inactive); in test [5] it was -0.892 (inactive); in [6] it was -1.92 (inactive); in test [7], 0.39. Besides, the z-score in test [8] is 0.17 (inactive); in test [9], -0.742 (inactive); in test [10], -0.836; in test [11], -0.82; in test [12], 0.605; in test [13], 1.31. Also, the z-score in test [14] is -0.925; in test [15], -1.28; in [16], 2.51; in [17] it was 0.0742 (inactive); in test [18], -0.226; in test [19], -0.435. Moreover, the z-score in [20] is -1.27 (inactive). This molecule also came in with a composite z-score in test [2] of 0.743.

For the molecule `CN(C)CCCNC(=O)[C@@]1(c2ccc([N+](=O)[O-])cc2)CC(=O)N(CC23CC4CC(CC(C4)C2)C3)[C@@H]1c1ccc(CO)cc1`, the z-score is -3.6 (inactive) in [1]; 0.924 (inactive) in test [3]; -0.365 (inactive) in test [4]; -0.788 (inactive) in test [5]; -0.798 (inactive) in [6]; -2.28 in [7]. Besides, the z-score is -8.3 (active) in test [8]; -2.09 (inactive) in test [9]; 0.357 in test [10]; -3.74 in [11]; 0.0309 in [12]; -5.05 in [13]. For the same molecule, the z-score is -3.8 in test [14]; -4.03 in [15]; -1.58 in test [16]; 0.303 (inactive) in test [17]; -1.04 in [18]; -2.33 in test [19]. Moreover, the z-score in test [20] is -4.78 (inactive). In addition, the composite z-score in test [2] came out at 0.885.

`CC1CC/C=C\[C@H]2OC34C=CCN(c5ccc6ccccc6c5)C(=O)[C@H]3N(C(CO)C(C)C)C(=O)[C@@H]4C2C(=O)O1` (stereo not given in full): the z-score in test [1] is -0.488 (inactive); in [3] it was 4.35 (inactive); in test [4] it was 1.06 (inactive); in test [5], 1.01 (inactive); in test [6] it was 0.674 (inactive); in test [7], -0.526. Also, the z-score is 1.49 (inactive) in test [8]; -0.0631 (inactive) in test [9]; 1.68 in test [10]; 0.534 in test [11]; -0.443 in [12]; 0.468 in test [13]. Further, the z-score was 0.36 in [14]; 0.251 in [15]; 0.356 in test [16]; -0.328 (inactive) in [17]; 0.145 in test [18]; -0.158 in [19]. The z-score in [20] was -0.294 (inactive). In test [2], this molecule showed a composite z-score of 0.245.

In the case of `COCCCNC(=O)[C@]1(Cc2ccccc2CN=[N+]=[N-])N=C(c2ccc(OCCCO)cc2)O[C@@H]1c1ccccc1`, the z-score in [1] was 0.65 (inactive); in test [3] it was 26.2 (active); in test [4] it was 15.5 (active); in test [5], 1.28 (inactive); in test [6], 0.178 (inactive); in test [7] it was 1.64. Further, the z-score in test [8] is -1.94 (inactive); in test [9], -0.52 (inactive); in test [10] it was -1.46; in [11], -1.36; in test [12] it was 0.503; in test [13], -0.79. The z-score is -2.62 in test [14]; -4.24 in test [15]; -0.194 in [16]; 0.48 (inactive) in test [17]; -1.15 in test [18]; -1.11 in test [19]. Further, in test [20], the z-score is 0.28 (inactive). Besides, the composite z-score in test [2] is -0.184.

Consider `CC(C)C(O)C1C=CC2C(=O)N(C)C(=O)C2N1Nc1ccccc1` (stereo not given), for which the z-score in test [1] was -0.532 (inactive); in test [3] it was -0.162 (inactive); in [4] it was 1.18 (inactive); in test [5], 0.448 (inactive); in [6], 0.778 (inactive); in [7] it was -0.679. In addition, the z-score is -1.43 (inactive) in [8]; -3.72 (inactive) in test [9]; -2.93 in [10]; 0.678 in test [11]; -0.955 in [12]; 0.0515 in test [13]. In addition, the z-score in [14] is -1.53; in [15], -0.283; in test [16], -0.993; in test [17], -1.15 (inactive); in test [18], -0.0596; in test [19], -0.254. In test [20], the z-score was 0.204 (inactive). The same molecule yielded a composite z-score in [2] of 0.124.
